# Experimental data from PubChem BioAssay.
# Calls of active or inactive are those of the source. Unless noted, how the calls were made is not given here.
# Assays:
# [1] = A549 cell viability effects, profiling panel, calcein-AM fluorescence, 48 h, basal (AID 1162); settings: higher = more signal; further: test concentration not given here
# [2] = adipocyte viability effects, profiling panel, cell-based, 3T3-L1 adipocytes, calcein-AM fluorescence, 48 h, basal (AID 1163); settings: 3T3-L1 adipocytes viability, higher = more signal; further: test concentration not given here
# [3] = HepG2 cell viability effects, profiling panel, calcein-AM fluorescence, 48 h, basal (AID 1164); settings: higher = more signal; further: test concentration not given here
# [4] = MM1S cell viability effects, profiling panel, calcein-AM fluorescence, 48 h, basal (AID 1165); settings: higher = more signal;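 further: viability of MM1S multiple myeloma cells under basal unstimulated conditions; test concentration not given here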
# [5] = basal RPMI8226 viability, no added stimulus, profiling panel, cell-based, calcein-AM fluorescence, 48 h, PK04 Diversity Set (AID 1166); settings: RPMI8226 myeloma viability, higher = more signal;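 further: cells grown under basal conditions without added stimulus; test concentration not given here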
# [6] = basal HepG2 mitochondrial membrane potential changes, profiling panel, cell-based, JC-1 fluorescence, 24 h, 100 nL compound (AID 1167); settings: higher = more signal; further: test concentration not given here
# [7] = basal 3T3-L1 adipocyte mitochondrial potential changes, profiling panel, cell-based, JC-1 fluorescence, 3T3-L1 adipocytes, 24 h, 100 nL compound (AID 1168); settings: JC-1 mitochondrial fluorescence, higher = more signal, called active from +8 up or from −8 down; further: test concentration not given here
# [8] = basal RPMI8226 mitochondrial membrane potential changes, profiling panel, cell-based, JC-1 fluorescence, 24 h, 100 nL compound (AID 1169); settings: RPMI8226 myeloma, JC-1 mitochondrial potential fluorescence, higher = more signal; further: test concentration not given here
# [9] = basal MM1S mitochondrial membrane potential changes, profiling panel, cell-based, JC-1 fluorescence, 24 h, 100 nL compound (AID 1170); settings: higher = more signal; further: test concentration not given here
# [10] = A549 lung cancer cell viability effects, profiling panel, resazurin fluorescence, 24 h, PK04 Diversity Set (AID 1171); settings: higher = more signal, called active from +8 up or from −8 down; further: test concentration not given here
# [11] = HepG2 liver cancer cell viability effects, profiling panel, resazurin fluorescence, 24 h, PK04 Diversity Set (AID 1172); settings: higher = more signal; further: test concentration not given here
# [12] = basal S. cerevisiae growth modulation, no modifier, primary screen, OD600, strain BY4716, 24 h, basal condition (AID 1173); settings: OD600, 24 h, higher = more signal, called active from +8 up or from −8 down
# [13] = MM1S myeloma cell viability, profiling panel, resazurin fluorescence, basal, 24 h, PK04 Diversity Set (AID 1174); settings: higher = more signal, called active from +8 up or from −8 down;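 further: MM1S multiple myeloma cell line; test concentration not given here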
# [14] = biological target: Dihydroorotate dehydrogenase (quinone), mitochondrial (Plasmodium falciparum (isolate 3D7)) (UniProt Q08210); test: PfDHODH enzyme inhibitors, primary screen, biochemical, C-terminal His tag, absorbance 600 nm (AID 1175); settings: DCIP absorbance 600 nm, higher = more signal, called active from +8 up or from −8 down;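 further: recombinant parasite enzyme with a five histidine tag at its C terminus; test concentration not given here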
# Dihydroorotate dehydrogenase (quinone), mitochondrial (Plasmodium falciparum (isolate 3D7)), sequence (Q08210 whole entry, looked up): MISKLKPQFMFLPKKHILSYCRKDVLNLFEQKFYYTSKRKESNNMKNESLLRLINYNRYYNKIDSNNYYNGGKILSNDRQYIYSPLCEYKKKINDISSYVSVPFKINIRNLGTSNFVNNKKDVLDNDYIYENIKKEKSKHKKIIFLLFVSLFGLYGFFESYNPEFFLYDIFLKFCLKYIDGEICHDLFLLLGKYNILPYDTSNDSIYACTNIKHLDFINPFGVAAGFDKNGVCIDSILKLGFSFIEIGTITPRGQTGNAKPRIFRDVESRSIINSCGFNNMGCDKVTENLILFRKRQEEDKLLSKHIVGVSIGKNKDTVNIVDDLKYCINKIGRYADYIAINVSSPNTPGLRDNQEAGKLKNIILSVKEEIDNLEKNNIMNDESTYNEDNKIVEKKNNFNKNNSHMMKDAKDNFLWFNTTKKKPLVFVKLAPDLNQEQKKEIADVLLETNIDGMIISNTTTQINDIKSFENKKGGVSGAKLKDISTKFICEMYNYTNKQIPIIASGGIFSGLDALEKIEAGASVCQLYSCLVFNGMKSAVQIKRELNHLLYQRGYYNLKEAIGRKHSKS
# [15] = P. aeruginosa biofilm formation inhibitors, primary screen, strain PAO1, LB-PBS medium, absorbance 600 nm (AID 1176); further: test concentration not given here; settings: P. aeruginosa PAO1 growth/biofilm, A600, 12 h; higher = more signal
# [16] = S. cerevisiae RM11-1a growth modifiers, primary screen, strain RM11-1a, OD600, basal, 24 h (AID 1177); settings: OD600, 24 h, higher = more signal, called active from +8 up or from −8 down;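 further: cultures grown under basal conditions with no added stressor; test concentration not given here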
# [17] = E. coli acrAB mutant growth effects, primary screen, E. coli filamentation inducers, strain DRC39, OD650, 24 h (AID 1178); settings: higher = more signal, called active from +8 up or from −8 down;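 further: growth measured as culture turbidity by optical density at 650 nm; test concentration not given here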
# [18] = E. coli acrAB mutant growth effects, primary screen, E. coli filamentation inducers, strain DRC39, OD650, 48 h (AID 1179);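 further: screen aims at cell division blockers that make cells filament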; settings: E. coli DRC39 delta-acrAB growth, higher = more signal, called active from +8 up or from −8 down
# [19] = RPMI8226 myeloma cell viability, profiling panel, resazurin fluorescence, basal, 24 h, PK04 Diversity Set (AID 1180); settings: higher = more signal;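 further: RPMI8826 multiple myeloma cell line at 5000 cells per well; test concentration not given here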
# [20] = biological target: E3 ubiquitin-protein ligase XIAP (Homo sapiens) (UniProt P98170); test: XIAP binders, primary screen, biophysical, small-molecule microarray, fluorescence 635 nm (AID 1181); settings: small-molecule microarray binding, higher = more signal;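 further: score merges 667 nm emission and signal to noise over triplicate slides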
# E3 ubiquitin-protein ligase XIAP (Homo sapiens), sequence (P98170 whole entry, looked up): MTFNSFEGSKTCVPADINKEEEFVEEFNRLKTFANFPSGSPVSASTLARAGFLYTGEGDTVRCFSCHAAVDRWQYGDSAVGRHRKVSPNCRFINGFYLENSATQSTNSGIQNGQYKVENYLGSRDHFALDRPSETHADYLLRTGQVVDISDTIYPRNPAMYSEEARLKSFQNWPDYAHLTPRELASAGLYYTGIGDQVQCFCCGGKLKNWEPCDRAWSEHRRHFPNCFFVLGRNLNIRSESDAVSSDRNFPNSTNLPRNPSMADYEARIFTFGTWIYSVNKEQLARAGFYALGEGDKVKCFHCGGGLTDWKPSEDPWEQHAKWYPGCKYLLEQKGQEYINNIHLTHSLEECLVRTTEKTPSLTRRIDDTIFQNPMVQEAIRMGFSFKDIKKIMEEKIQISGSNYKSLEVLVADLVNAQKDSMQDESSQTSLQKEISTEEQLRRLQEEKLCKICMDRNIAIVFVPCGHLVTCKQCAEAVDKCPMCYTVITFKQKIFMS
SMILES,z-score [1],z-score [2],z-score [3],z-score [4],z-score [5],z-score [6],z-score [7],z-score [8],z-score [9],z-score [10],z-score [11],z-score [12],z-score [13],composite z-score [14],z-score [15],z-score [16],z-score [17],z-score [18],z-score [19],composite z-score [20]
C=C[C@@H](C)[C@H](O)c1ccc(OCCO)cc1,0.283,0.154,-0.0484,0.0554,-0.289,1.2,0.0591 (inactive),0.948,-0.612,-0.0272 (inactive),0.0075,-0.731 (inactive),0.088 (inactive),-0.445 (inactive),0.0852 (inactive),0.164 (inactive),1.02 (inactive),0.856 (inactive),-0.127,-0.184
COc1ccc([Si](C)(C)[C@@H]2[C@@H](CCn3cc([C@H](O)c4ccccc4)nn3)O[C@]3(C(=O)N(c4ccccc4)c4ccccc43)[C@H]2C)cc1,-0.985,1.98,-2.22,-1.18,-3.91,1.63,0.177 (inactive),-0.973,-0.681,-2.3 (inactive),-2.07,-0.284 (inactive),-3.04 (inactive),-0.204 (inactive),1.08 (inactive),0.77 (inactive),-0.434 (inactive),-0.502 (inactive),-3.15,-0.131
NC(=O)[C@H]1[C@@H]2C(=O)O[C@@H](c3ccccc3)[C@@H](c3ccccc3)N2[C@@H](c2ccc(O)cc2)[C@]12C(=O)Nc1ccc(C#CC3=CCCCC3)cc12,-1.8,0.741,-3.91,-3.33,-4.54,-3.68,-2.09 (inactive),-1.16,-1.32,-0.3 (inactive),-0.111,0.137 (inactive),-2.5 (inactive),-0.146 (inactive),-0.144 (inactive),1.76 (inactive),-0.466 (inactive),-0.51 (inactive),-4.76,-0.0773
CC(C)C(=C=CC[C@H](O)c1cccc(OCCO)c1)CCO,0.211,0.786,0.401,0.214,0.292,0.434,-0.599 (inactive),0.6,-0.373,1.21 (inactive),0.934,-1.47 (inactive),1.09 (inactive),-0.131 (inactive),-0.0464 (inactive),-0.661 (inactive),0.353 (inactive),0.642 (inactive),0.929,-0.031
COc1cc(NN2C(C(O)C3CCCCC3)C=CC3C(=O)N(c4ccccc4)C(=O)C32)cc(OC)c1OC (stereo not given),-0.278,0.0809,0.736,-0.434,-1.8,-1.08,0.0506 (inactive),-0.741,0.439,-1.37 (inactive),-1.64,1.2 (inactive),-1.62 (inactive),-0.0779 (inactive),0.698 (inactive),0.135 (inactive),-0.0089 (inactive),-0.545 (inactive),-1.67,0.337
COCCOC(=O)N1C(=O)[C@@]2(c3cc(C#CC4=CCCCC4)ccc31)[C@H](c1ccc(O)cc1)N1[C@H](c3ccccc3)[C@H](c3ccccc3)OC(=O)[C@H]1[C@@H]2C(=O)NC[C@H](O)c1ccccc1,-0.309,-0.539,0.778,-1.3,-3.84,-1.83,2.04 (inactive),-1.08,-1.06,-2.06 (inactive),-1.35,0.237 (inactive),-2.48 (inactive),-0.495 (inactive),1.29 (inactive),1.94 (inactive),-0.396 (inactive),0.478 (inactive),-2.55,0.0471
COc1ccc(C#Cc2ccc3c(c2)[C@]2(C(=O)N3)[C@H](C(=O)Nc3nc4ccccc4s3)[C@H]3C(=O)O[C@H](c4ccccc4)[C@H](c4ccccc4)N3[C@@H]2c2ccccc2OCCO)cc1,0.609,1.61,0.211,-0.708,-0.451,-2.79,3.69 (inactive),-1.03,-1.27,-0.801 (inactive),0.154,1.08 (inactive),0.303 (inactive),-5.43 (inactive),2.69 (inactive),1.66 (inactive),0.82 (inactive),0.413 (inactive),1.5,0.0507
O=C1c2ccccc2[C@](Cc2ccccc2I)(C(=O)NC2CC2)[C@H](c2ccc(CO)cc2)N1Cc1ccccc1C(F)(F)F,0.319,0.865,-0.0085,-0.645,-2.83,0.476,0.347 (inactive),-0.761,-0.154,0.272 (inactive),-0.113,-0.637 (inactive),0.762 (inactive),0.129 (inactive),0.842 (inactive),0.108 (inactive),0.169 (inactive),-0.707 (inactive),0.154,0.125
CN(C)C(=O)[C@@]1(Cc2ccccc2N=[N+]=[N-])N=C(c2ccc(OCCCO)cc2)O[C@H]1c1ccccc1,-1.85,0.574,-0.954,-2.99,-3.67,0.517,0.0738 (inactive),-1.25,-1.67,-2.2 (inactive),0.329,-1.23 (inactive),-3.18 (inactive),0.346 (inactive),0.274 (inactive),0.751 (inactive),-0.105 (inactive),-1.1 (inactive),-3.04,0.102
COc1ccc(C(=O)Nc2cccc(CN3C(=O)[C@@]4(O[C@@H](CC(=O)N(CCO)Cc5ccccc5)[C@H]([Si](C)(C)c5ccc(OC)cc5)[C@H]4C)c4ccccc43)c2)cc1,-0.269,1.36,-1.39,-0.696,-4.07,0.672,2.67 (inactive),-0.865,-0.789,-2.23 (inactive),-0.0246,0.062 (inactive),-2.3 (inactive),-2.25 (inactive),0.711 (inactive),0.621 (inactive),0.289 (inactive),0.45 (inactive),-2.67,-0.0365
CN1C(=O)C2C(C1=O)C1C=C(CCCO)C2C(C2CC2)N1Cc1cc2c(cc1Br)OCO2 (stereo not given),-0.487,0.337,-0.717,-0.172,-0.909,0.435,-0.527 (inactive),0.87,0.859,-0.477 (inactive),-0.622,-0.975 (inactive),-1 (inactive),-0.341 (inactive),0.0721 (inactive),0.0644 (inactive),-0.344 (inactive),-0.291 (inactive),-0.543,-0.113
COCCCNC(=O)[C@@]1(c2ccc([N+](=O)[O-])cc2)CC(=O)N(CC23CC4CC(CC(C4)C2)C3)[C@@H]1c1ccc(CO)cc1I,-1.28,-0.64,-2.75,-3.75,-4.35,2.16,-1.23 (inactive),-1.02,-1.81,-2.76 (inactive),-2.61,1.02 (inactive),-3.15 (inactive),1.11 (inactive),0.457 (inactive),2.43 (inactive),-0.0284 (inactive),-0.107 (inactive),-3.52,0.144
COc1ccc(C(O)C2C=CC3C(=O)N(c4ccccc4)C(=O)C3N2Nc2ccc(C(C)C)cc2)c2ccccc12 (stereo not given),0.181,-0.946,0.301,-0.419,0.129,-0.783,0.0228 (inactive),-0.293,-0.154,-0.64 (inactive),-2.57,-1.62 (inactive),-0.871 (inactive),0.183 (inactive),1.8 (inactive),0.427 (inactive),0.0571 (inactive),0.313 (inactive),-0.208,0.349
CCOC(=O)C1=C[C@@H](C(C)(C)C)N(S(=O)(=O)c2ccc(C)cc2)[C@H]1c1cccc(Cl)c1,-2.79,-0.192,-2.64,-2.77,-4.21,5.38,0.318 (inactive),-1.14,-2.3,-1.12 (inactive),-0.594,2.15 (inactive),-1.66 (inactive),1.08 (inactive),0.16 (inactive),2.81 (inactive),-0.326 (inactive),-0.104 (inactive),-3.41,-0.0994
NC(=O)[C@H]1[C@@H]2C(=O)O[C@@H](c3ccccc3)[C@@H](c3ccccc3)N2[C@@H](c2ccc(O)cc2)[C@]12C(=O)Nc1ccccc12,-0.265,-0.712,0.872,0.519,-0.544,-0.288,-0.243 (inactive),-0.309,-0.371,-0.189 (inactive),-0.367,-0.376 (inactive),0.0279 (inactive),0.0023 (inactive),0.0332 (inactive),0.575 (inactive),-0.145 (inactive),0.0129 (inactive),0.417,-0.0559
CN(C)C(=O)[C@@]1(Cc2ccccc2)COC(c2ccc(OCCCO)cc2)=N1,0.0581,-0.538,-0.0485,-1.22,0.726,-0.455,-0.384 (inactive),0.0953,-1.17,-0.193 (inactive),-0.272,-3.27 (inactive),-0.403 (inactive),0.263 (inactive),-0.841 (inactive),0.536 (inactive),0.704 (inactive),1.19 (inactive),0.449,0.521
C=CCN1C(=O)[C@]2(O[C@H](CCO)[C@@H]([Si](C)(C)c3ccc(OC)cc3)[C@@H]2C)c2cc(NC(=O)c3ccc(OC)cc3)ccc21,-3.78,-0.562,-4.65,-2.69,-4.38,-0.446,0.96 (inactive),-0.953,-2.2,-3.7 (inactive),-4.24,-1.07 (inactive),-4.56 (inactive),-0.224 (inactive),1.98 (inactive),2.23 (inactive),0.626 (inactive),-0.723 (inactive),-6.22,0.401
